This is an account of results in PubChem BioAssay (NCATS).

Assay [1] concerns the target Glutathione peroxidase 1 (Homo sapiens) (UniProt P07203). The experiment in a line: Primary qHTS Assay for Inhibitors of Recombinant Selenoprotein Glutathione Peroxidase 1 (GPX1) (AID 1845191). The following applies: outcome: dose series up to 48.8 µM unless noted. Put shortly: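 Recombinant GPX1 (10 nM final) was preincubated with compound for 30 min at room temperature, then reacted with 1 mM GSH, 0.5 mM CHP, 0.5 mM NADPH and 100 nM glutathione reductase; NADPH fluorescence (340/450 nm) was read at 0 and 15 min.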
(In general: Quantitative high-throughput screening tests each substance at several concentrations.)

The target in assay [2] is Phospholipid hydroperoxide glutathione peroxidase GPX4 (Homo sapiens) (UniProt P36969). The experiment in a line: Primary qHTS Assay for Inhibitors of Recombinant Selenoprotein Glutathione Peroxidase 4 (GPX4) (AID 1845192). The note with it: outcome: dose series up to 50 µM unless noted. Put shortly: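 GR-coupled readout: 100 nM GR, 1 mM GSH, 0.5 mM NADPH; NADPH fluorescence (ex 340/em 450 nm) read at t=0 and after 15 min RT. GPX4 200 nM, preincubated 30 min with compound; substrate 0.5 mM CHP.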
Phospholipid hydroperoxide glutathione peroxidase GPX4 (Homo sapiens), sequence (P36969 whole entry, looked up): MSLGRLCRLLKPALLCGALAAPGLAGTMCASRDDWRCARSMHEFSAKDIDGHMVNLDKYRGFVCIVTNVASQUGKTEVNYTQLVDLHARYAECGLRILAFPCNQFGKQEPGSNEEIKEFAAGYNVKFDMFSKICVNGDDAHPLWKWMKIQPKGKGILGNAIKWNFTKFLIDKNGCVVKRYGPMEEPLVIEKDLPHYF

Results filed as inconclusive are left out. Calls of active or inactive are those of the source. Calls follow the shape of the dose curve; as a rule, active = well fitted inhibition curve with a large enough effect; inconclusive = small, poorly fitted or top-dose-only effect; inactive = flat fitted curve, though single readings scatter.
Also: nearly all actives have a fitted effect of over 65% in size.

Glutathione peroxidase 1 (Homo sapiens), sequence (P07203 whole entry, looked up): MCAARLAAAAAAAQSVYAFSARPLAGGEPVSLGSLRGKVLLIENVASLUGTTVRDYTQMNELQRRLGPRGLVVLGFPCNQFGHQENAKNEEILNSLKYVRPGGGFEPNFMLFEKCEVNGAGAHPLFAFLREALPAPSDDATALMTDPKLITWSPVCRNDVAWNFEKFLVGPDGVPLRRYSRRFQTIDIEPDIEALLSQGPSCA

For the compound `CCC(=O)O[C@@H]1CC(=O)O[C@H](C)C/C=C/C=C/[C@@H](O)[C@H](C)C[C@H](CC=O)[C@H](OC2O[C@H](C)[C@@H](O[C@H]3C[C@@](C)(O)[C@@H](OC(=O)CC)[C@H](C)O3)[C@H](N(C)C)[C@H]2O)[C@H]1OC` (some centres not stated), the outcome in assay [1] and in assay [2] was inactive.
